The results in this text go back to PubChem BioAssay (NCATS).

SMILES strings stand for the structures. Results filed as inconclusive are left out. Values without a mark were called inactive. Calls of active or inactive are those of the source. Calls follow the shape of the dose curve; as a rule, active = well fitted inhibition curve with a large enough effect; inconclusive = small, poorly fitted or top-dose-only effect; inactive = flat fitted curve, though single readings scatter.
% is scaled to controls: 0 for no effect and ±100 for the full control effect.

The nature of this experiment: P-glycoprotein substrates identified in KB-8-5-11 adenocarcinoma cell line, qHTS therapeutic library screen (AID 1346987). Also: nearly all actives have a fitted effect of over 65% in size. Particulars: KB-8-5-11 (P-gp overexpressing) viability, CellTiter-Glo, 72 h; series mostly up to 44.5 µM; activity change, negative = cytotoxicity: at the top concentration. The essentials:
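Compounds are pinned in dose-response onto KB-8-5-11 cells (500 cells/well, colchicine-free medium) and left 72 h at 37 degree C. CellTiter-Glo luminescence then yields AC50 values.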
As to `CC1(C)CC2C(O)C3=C(CC(C)(O)C2C1)C(=O)OC3O` (stereo not drawn), the “activity change, negative = cytotoxicity” value is 0.194%.
For the compound `CC(C)(O)CNc1nc(Nc2ccnc(C(F)(F)F)c2)nc(-c2cccc(C(F)(F)F)n2)n1`, the “activity change, negative = cytotoxicity” value was -17.9% [at 17.3 µM].
Regarding `CC(CO[C@@H]1O[C@H](COC(=O)/C=C/c2ccc(O)c(O)c2)[C@@H](O)[C@H](O)[C@H]1O)C1(O)COC(=O)C1` (stereo partly drawn), the “activity change, negative = cytotoxicity” value is -5.06% [at 17.3 µM].
For the compound `COc1cc(C(=O)OC[C@H]2O[C@H](O[C@@]3(CO)O[C@@H](CO)[C@H](O)[C@H]3O)[C@H](O)[C@@H](O)[C@@H]2O)ccc1O`, the “outcome” value is “inactive [at 17.3 µM]”.
`CC1CCC2(C)C(CC(O)C(O)C23CO3)C1(C)CCC1=CC(=O)OC1O` (stereo not drawn): the “activity change, negative = cytotoxicity” value was -5.79%.
For `COC(=O)[C@H](CC1C=NC=N1)NCC12CC3CC(CC(C3)C1)C2` (stereo partly drawn), the “activity change, negative = cytotoxicity” value is 7.98%.
For `NC(=O)c1ccc(OCC2NC(=O)C3CCCN3C2=O)cc1` (stereo not drawn), the result was inactive.
As to `COC1=CC(=O)C[C@@H](C)[C@]12Oc1cc(OC)cc(OC)c1C2=O`, the compound was called inactive.
On to `COc1c(C(CC(C)C)OC(C)=O)ccc(Oc2c(O)cc(C)cc2/C=C/C(C)=O)c1C(=O)O` (stereo not drawn), for which the “activity change, negative = cytotoxicity” value is 3.34% [at 17.3 µM].
`C=C(C)C1CC2(CO)C(=CC1=O)CCC(O)C2C` (stereo not drawn): the “activity change, negative = cytotoxicity” value is 7.08%.
Still for that read-out and setting: next, `CC(C)c1cc2c(c(O)c1O[C@@H]1O[C@H](CO)[C@@H](O)[C@H](O)[C@H]1O)CC1(O)CCC(O)C(C)(C)C1CC2` (stereo partly drawn): 8.06% [at 17.3 µM].
Regarding `O=C(O)c1cc(O)c2cccc(O)c2c1O[C@@H]1O[C@H](CO)[C@@H](O)[C@H](O)[C@H]1O`, the result was inactive.
Take `COC(=O)C1=CO[C@@H](O[C@@H]2O[C@H](CO[C@@H]3O[C@H](COC(=O)/C=C/c4ccc(O)cc4)[C@@H](O)[C@H](O)[C@H]3O)[C@@H](O)[C@H](O)[C@H]2O)[C@@H]2C(CO)=CC[C@H]12`: the “outcome” value was “inactive [at 17.3 µM]”.
